# Data as given in the supplement of paper PMC4954754.
# ± gives the uncertainty stated by the source.
# System: HEK293T-Rex XBP1-RLuc
# Test: XBP1-RLuc splicing reporter activation, triplicate, relative to 500 nM thapsigargin (% of thapsigargin); higher = stronger IRE1/XBP1s reporter activation
# Conditions: 6.8 µM; 18 h; screen: confirmation
# Protocol: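 HEK293T-Rex cells stably expressing the ERSE-firefly luciferase (BiP promoter, ATF6-preferring) or XBP1-splicing Renilla luciferase (IRE1/XBP1s) reporter, 1536-well plates, compound at 6.8 µM for 18 hr at 37 °C; luminescence read […] and expressed as % activation = 100*(compound - median DMSO)/(median 500 nM thapsigargin - median DMSO). Primary screen was single-pass; confirmation screen in triplicate (mean ± SD).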
row,SMILES,XBP1-RLuc splicing reporter activation
1,Nc1ccc2nc(/C=C/c3ccccc3)[nH]c2c1,13.7 ± 0.35
2,CCCNC(=O)c1cc(-c2cccs2)on1,5.97 ± 0.33
3,N#Cc1ccc(-c2cccs2)nc1SCc1ccccn1,0.766 ± 2.5
4,O=C(NC(c1ccccc1)c1ccccc1)c1csc(-c2cnccn2)n1,19 ± 0.61
5,CCc1cc2c(=O)c(-c3ccc4c(c3)OCCO4)coc2cc1OC,12.2 ± 0.77
6,COC(=O)c1c(NC(=O)CCl)sc(C(=O)Nc2cccc([N+](=O)[O-])c2)c1C,12.1 ± 0.46
7,N#C/C(=C/c1ccc(O)c(O)c1)c1nc2ccccc2[nH]1,10.3 ± 0.38
8,O=C(Nc1ccccc1O)c1ccc(C(=O)c2ccccc2)cc1,10.4 ± 0.77
9,CCOc1ccc2nc(NC(=O)c3ccn(C)n3)sc2c1,-1.23 ± 2
10,Cc1ccc(O)c(NC(=O)CSc2ccccc2)c1,10.5 ± 5.2
11,O=C(N/N=C/c1ccc(O)c(O)c1)c1cccc(Cl)c1,6.18 ± 0.63
12,O=[N+]([O-])c1ccc2nc(/C=C/c3ccccc3)[nH]c2c1,1.8 ± 0.81
13,N/C(=N\N=C\c1ccc(O)c(O)c1)c1nonc1N,19.5 ± 0.38
14,O=C(N/N=C/c1cccc2ccccc12)c1ccc2c(c1)OCO2,5.9 ± 3.2
15,COc1cccc(C2=NOC(C(=O)Nc3cc(C)ccc3O)C2)c1 (stereo not given),14.1 ± 0.22
16,C=CCNC(=O)c1cc(-c2ccccc2)on1,5.5 ± 0.76
17,Cc1ccc(/C=N/NC(=O)c2cccc(Cl)c2)cc1,0.915 ± 0.53
18,Cc1cc2nc(/C(C#N)=C/c3ccco3)[nH]c2cc1C,4.3 ± 0.47
19,COc1cccc(Nc2nc(-c3ccc(OC)c(F)c3)cs2)c1,1.64 ± 0.88
20,NC(=O)c1c(NC(=O)c2cccc3ccccc23)sc2c1CCC2,9.06 ± 0.86

row,SMILES,XBP1-RLuc splicing reporter activation
1,CC(C)NC(=O)c1cc(-c2ccc(O)cc2)on1,18.5 ± 1.6
2,Oc1ccc(-c2csc3nc(-c4ccccc4)nn23)c(O)c1,15.3 ± 1.7
3,CC(=O)Oc1ccc(C(=O)OCc2ccc(Cl)cc2)cc1OC(C)=O,12.3 ± 2.2
4,Cc1ccc(O)c(NC(=O)c2cc(-c3cccnc3)on2)c1,19.8 ± 0.85
5,Fc1ccc(-c2nnc3ccc(N4CCN(c5ccccn5)CC4)nn23)cc1,38.3 ± 2.6
6,Cc1ccc(O)c(NC(=O)CN(C)S(=O)(=O)c2ccc(Cl)cc2)c1,15.1 ± 3.3
7,CCn1c(/C(C#N)=C/c2ccc(OC)cc2)nc2ccccc21,-0.629 ± 1.8
8,N#Cc1c(NC(=O)c2ccc3ncsc3c2)sc2c1CCC2,1.45 ± 1.6
9,COc1ccccc1/C=C/C(=O)Nc1ccc(Cl)cn1,-1.93 ± 1.5
10,CN(C)c1ccc(/C=N/NC(=O)c2cccc(Br)c2)cc1,1.93 ± 3.2
11,CC(C)CNC(=O)c1cc(-c2ccc(F)cc2)no1,4.97 ± 1.2
12,COc1ccc(-c2csc(-c3ccc(O)cc3)n2)cc1,8.78 ± 1.3
13,COc1ccc(-n2nnnc2SCC(N)=O)c(OC)c1,13.9 ± 1.2
14,COc1ccc(N(C(=O)c2ccccc2)S(=O)(=O)c2cc(OC)ccc2OC)cc1,59.2 ± 7.4
15,O=C1/C(=C/c2ccc(O)c(O)c2)Oc2cc(O)ccc21,12.6 ± 0.23
16,CCOc1cccc(/C=C2\NC(=S)N(C)C2=O)c1O,-2.09 ± 0.54
17,Cc1nn(-c2ccc(F)cc2)c2ncc(C(=O)NCc3ccco3)c(Cl)c12,110 ± 9.1
18,Cc1cc(C)nc(/N=C(\N)Nc2ccc(OCCC(C)C)cc2)n1,101 ± 1.1
19,COc1ccccc1-c1cnnc(N/N=C/c2c[nH]c3ccccc23)n1,8 ± 0.78
20,O=C(CCCCCCC(=O)Nc1ccccc1)NO,-3.63 ± 0.95
